Experimental data reported in PubChem BioAssay.
“And” between values parts separate entries of the source, which are not always exact repeats. Equal values may be shown once. The source made the active and inactive calls.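 Rule for the calls, unless noted: active = compounds whose cell count with miR-34 switched on is under 0.7 times the count with it off; inactive = the rest.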

Experiments:
[1] = sensitizers of A549 cells to miR-34 induction, primary screen, imaging, A549 dox-inducible miR-34, nuclei and caspase counts (AID 1347080); details: A549 miR-34 inducible, Hoechst nuclei count, 48 h
[2] = survival rescue of mitochondrial mutant cells in low glucose, primary screen, MELAS cybrids, Rieske KO mouse fibroblasts, CellTiter-Glo (AID 1508586;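 active = mean z-score across replicates of 1.96 or higher in either the MELAS or the Rieske mutant cell line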;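 note: z relative to plate mean and SD of compound and empty wells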)
[3] = target: NAD(+) hydrolase SARM1 (Homo sapiens) (UniProt Q6SZW1); test: SARM1 TIR NADase inhibitors, cell lysate, NAD-Glo luminescence (AID 1508614;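 active = compound whose remaining NAD level is above about 45 nM, limit read from the data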;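 note: higher remaining NAD means stronger inhibition of SARM1 NADase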); details: SAM-TIR HEK293T lysate NADase, at 1 µM, stronger effect = higher value
Chain of NAD(+) hydrolase SARM1 (Homo sapiens) (Q6SZW1 whole entry, looked up, the tested form may be a part): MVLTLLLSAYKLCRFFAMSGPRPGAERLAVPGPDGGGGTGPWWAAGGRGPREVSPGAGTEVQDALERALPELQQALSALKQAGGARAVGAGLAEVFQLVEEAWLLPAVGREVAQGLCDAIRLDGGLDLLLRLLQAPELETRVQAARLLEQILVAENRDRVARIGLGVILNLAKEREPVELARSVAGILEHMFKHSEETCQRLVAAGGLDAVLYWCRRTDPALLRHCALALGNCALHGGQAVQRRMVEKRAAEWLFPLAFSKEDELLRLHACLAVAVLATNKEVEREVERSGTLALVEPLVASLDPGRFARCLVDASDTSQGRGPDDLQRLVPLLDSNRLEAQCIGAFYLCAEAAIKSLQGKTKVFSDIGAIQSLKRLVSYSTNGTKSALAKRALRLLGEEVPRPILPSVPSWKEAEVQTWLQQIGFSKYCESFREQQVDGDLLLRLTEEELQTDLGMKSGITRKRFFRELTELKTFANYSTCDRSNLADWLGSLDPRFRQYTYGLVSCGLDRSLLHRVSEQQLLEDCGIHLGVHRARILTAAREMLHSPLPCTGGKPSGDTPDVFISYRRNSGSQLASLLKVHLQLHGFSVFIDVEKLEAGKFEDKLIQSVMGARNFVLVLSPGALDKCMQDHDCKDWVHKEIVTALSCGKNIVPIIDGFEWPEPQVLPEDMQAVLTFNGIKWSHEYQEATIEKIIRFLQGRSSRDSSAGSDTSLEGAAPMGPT

[4] = target: Mitogen-activated protein kinase 7 (Homo sapiens) (UniProt Q13164); test: ERK5 transactivation activators in reporter cells, primary screen, cell-based, HTS (AID 1508626;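 active = luciferase signal above three times the same-plate solvent-only control wells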;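 note: luciferase driven by Gal4-ERK5 fusion binding five Gal4 sites before minimal TATA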); details: HeLa Gal4-ERK5 transactivation, 18 h, at 5 µM, stronger effect = higher value
Chain of Mitogen-activated protein kinase 7 (Homo sapiens) (Q13164 whole entry, looked up, the tested form may be a part): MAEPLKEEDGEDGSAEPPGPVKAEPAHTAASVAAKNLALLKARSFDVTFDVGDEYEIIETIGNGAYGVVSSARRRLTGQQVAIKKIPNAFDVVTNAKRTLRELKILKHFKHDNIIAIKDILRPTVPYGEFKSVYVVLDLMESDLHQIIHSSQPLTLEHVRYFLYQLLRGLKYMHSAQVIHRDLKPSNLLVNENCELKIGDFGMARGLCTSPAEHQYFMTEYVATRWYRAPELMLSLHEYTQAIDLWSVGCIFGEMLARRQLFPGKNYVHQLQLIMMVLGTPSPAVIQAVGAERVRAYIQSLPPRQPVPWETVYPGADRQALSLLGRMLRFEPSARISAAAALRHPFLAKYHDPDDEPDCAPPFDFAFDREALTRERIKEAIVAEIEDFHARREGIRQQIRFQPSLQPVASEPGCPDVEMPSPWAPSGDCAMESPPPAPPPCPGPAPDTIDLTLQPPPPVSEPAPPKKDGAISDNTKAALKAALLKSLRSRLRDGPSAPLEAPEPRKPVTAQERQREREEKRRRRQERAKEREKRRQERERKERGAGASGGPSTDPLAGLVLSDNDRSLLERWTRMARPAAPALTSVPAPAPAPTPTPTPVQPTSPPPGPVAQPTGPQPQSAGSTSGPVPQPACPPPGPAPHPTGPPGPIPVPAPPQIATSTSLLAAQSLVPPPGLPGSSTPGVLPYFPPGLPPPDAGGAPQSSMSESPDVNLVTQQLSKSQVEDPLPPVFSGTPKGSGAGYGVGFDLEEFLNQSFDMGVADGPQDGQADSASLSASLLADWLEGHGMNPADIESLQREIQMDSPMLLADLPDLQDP

[5] = stronger effect = lower value, cell number ratio, induced over uninduced
[6] = measured here: relative caspase fold change +Dox/-Dox
[7] = measured here: total cells with miR-34 induction, stronger effect = lower value
[8] = measured here: total cells without miR-34 induction
[9] = MELAS cybrid survival, CellTiter-Glo 48 h, stronger effect = higher value
[10] = Rieske KO mouse fibroblast survival, CellTiter-Glo 72 h

Compound	fold change [1, 5]	fold change [1, 6]	cell count [1, 7]	cell count [1, 8]	z-score [2, 9]	z-score [2, 10]	remaining NAD [3]	luciferase signal [4]
C[C@@H]1C[C@H]2[C@@H]3C[C@H](F)C4=CC(=O)C=C[C@]4(C)[C@@]3(F)[C@@H](O)C[C@]2(C)[C@@]1(O)C(=O)CO	0.863 (inactive)	1.53	6000	6940	0.578 (inactive)	0.936	10 nM (inactive)	116 AU (inactive)
Cc1ccc(C(=O)C(C)CN2CCCCC2)cc1 (configuration not stated)	0.986 (inactive)	0.455	8610	8730	-0.166 (inactive)	-0.145	10 nM (inactive)	40 AU (inactive)
CC(=O)Oc1cccc2c1C(=O)c1c(OC(C)=O)cc(C(=O)O)cc1C2=O	0.904 (inactive)	2.1	8090	8950	-0.263 (inactive) and -0.828 (inactive)	-0.165 and -1.06	10 nM (inactive)	44 AU (inactive)
Cc1cc(=O)n(-c2ccccc2)n1C	0.939 (inactive) and 0.859 (inactive) and 0.88 (inactive)	0.938 and 0.796 and 1.12	8700 and 7960 and 10700	9270 and 12100	-0.258 (inactive) and 0.556 (inactive)	-0.2 and -0.0597	10 nM (inactive)	116 AU (inactive)
O=C(O)c1ccccc1O	0.935 (inactive) and 0.936 (inactive)	0.622 and 2.5	8100 and 11600	8660 and 12400	-0.0591 (inactive)	-0.159	10 nM (inactive)	24 AU (inactive)
CCOC(=O)c1ccc(N)cc1	0.793 (inactive) and 0.945 (inactive) and 0.848 (inactive)	1.13 and 0.443 and 0.967	7670 and 8350 and 9530	9660 and 8840 and 11200	-0.198 (inactive) and -0.244 (inactive)	-0.136 and -0.658	10 nM (inactive)	112 AU (inactive)
NC(=O)N/N=C/c1ccc([N+](=O)[O-])o1	0.848 (inactive) and 0.979 (inactive)	1.31 and 0.64	7760 and 9710	9150 and 9920	-0.906 (inactive)	-1.1	10 nM (inactive)	36 AU (inactive)
CC(=O)[C@@]1(O)CC[C@H]2[C@@H]3C[C@H](C)C4=CC(=O)C=C[C@]4(C)[C@@]3(F)[C@@H](O)C[C@@]21C	0.84 (inactive)	1.39	6290	7490	-0.955 (inactive)	0.456	10 nM (inactive)	76 AU (inactive)
CCN(CCCc1ccccc1)CCCc1ccccc1	0.954 (inactive) and 0.931 (inactive) and 0.904 (inactive)	1.55 and 0.42 and 0.729	9190 and 7300 and 10700	9640 and 7840 and 11900	-0.31 (inactive) and -0.215 (inactive)	-0.176 and -0.103	10 nM (inactive)	48 AU (inactive)
CCCCC1C(=O)N(c2ccccc2)N(c2ccc(O)cc2)C1=O (configuration not stated)	0.952 (inactive) and 0.848 (inactive)	0.53 and 1.48	8300 and 10300	8720 and 12100	-1.46 (inactive)	-1.25	10 nM (inactive)	144 AU (inactive)
O=C(CCCCC(=O)Nc1c(I)cc(I)c(C(=O)O)c1I)Nc1c(I)cc(I)c(C(=O)O)c1I	0.893 (inactive)	1.51	9730	10900	0.645 (inactive)	-0.141	10 nM (inactive)	44 AU (inactive)
C=CCSCC1Nc2cc(Cl)c(S(N)(=O)=O)cc2S(=O)(=O)N1 (configuration not stated)	0.925 (inactive) and 0.942 (inactive)	0.973 and 1.58	8690 and 12000	9400 and 12700	-0.333 (inactive)	-0.472	10 nM (inactive)	40 AU (inactive)
CCC(Cc1c(I)cc(I)c(N)c1I)C(=O)O (configuration not stated)	0.941 (inactive) and 0.781 (inactive)	0.773 and 3.75	9300 and 9110	9880 and 11700	0.0916 (inactive)	-0.459	10 nM (inactive)	56 AU (inactive)
Nc1nc2c(c(=O)[nH]1)N(C=O)C(CNc1ccc(C(=O)N[C@@H](CCC(=O)O)C(=O)O)cc1)CN2 (some centres not stated)	0.908 (inactive) and 0.841 (inactive)	0.756 and 0.824	9140 and 10900	10100 and 12900	-0.42 (inactive)	0.152	10 nM (inactive)	72 AU (inactive)
